# Values joined by “and” are separate entries in the source; they are usually repeats but may differ in a detail not shown here. Identical values can stand only once.
# Test system: HL-1
# Assay: cardiomyocyte survival under oxidative or metabolic stress – cell-based, panel, H9c2 and HL-1, ATP luminescence, set 2, SAR follow-up (AID 651871);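 further: cells exposed to stressor for 2 h before ATP readout; reference of the scale not given here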
# Details: H9c2/HL-1 cardiomyocytes, 2-deoxyglucose stress, with 2-deoxyglucose, run 6, at 19.8 µM (top of the series)
compound,measurement,value
COc1ccc2c(c1OC)C(=O)N1c3ccccc3C(=O)N(Cc3cccc(Cl)c3Cl)C21 (stereo unspecified),activity (protection/inhibition),29.6% and 37.4%
